Test results from PubChem BioAssay (EPA / NIEHS).
The source made the active and inactive calls. The calls were made as follows: active = hit-call score of the fitted dose curve at least 0.9, where 1 is the maximum; inactive = score below 0.9.

What was measured:
[1] = CEETOX_H295R_TESTO: CeeTox H295R High-throughput Steroidogenesis Assay for Testosterone (TESTO) (AID 2283457); settings: actives raise or lower the signal;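 as to AC50: cells exposed to chemicals for 48 h before medium collection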
Method in brief: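 H295R, passage ≤10, 48 h dosing; media extracted with MTBE → HPLC-MS/MS for testosterone; 7-pt standard curve sets LLOQ/ULOQ; bidirectional fit vs DMSO; MTT viability same wells.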

[2] = read-out: Cyclin D1 (CCND1), CCND1 (gene 595); assay: LTEA_HepaRG_CCND1: Life Technologies and Expression Analysis (LTEA) Assay for Cyclin D1 (CCND1) using HepaRG (AID 2283451); settings: mRNA level, 48 h; actives raise or lower the signal
Method in brief: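 HepaRG plated 48 h, medium switched to serum-free induction medium, chemicals added in duplicate (top 100 uM, half-log steps, 0.5% DMSO) for 48 h, cells lysed, RNA measured by TaqMan qRT-PCR.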

[3] = read-out: catalase (CAT), CAT (gene 847); assay: LTEA_HepaRG_CAT: Life Technologies and Expression Analysis (LTEA) Assay for catalase (CAT) using HepaRG (AID 2283452); settings: mRNA level, 48 h; actives raise or lower the signal
Method in brief: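 Differentiated HepaRG cells in serum-free induction medium were dosed 48 h in duplicate, eight half-log concentrations from 100 uM in 0.5% DMSO. Transcript measured by TaqMan qRT-PCR, normalised to ACTB/GAPDH/POLR2A, fitted bidirectionally against DMSO.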

[4] = read-out: flavin-containing dimethylaniline monooxygenases 3 (FMO3), FMO3 (gene 2328); assay: LTEA_HepaRG_FMO3: Life Technologies and Expression Analysis (LTEA) Assay for flavin-containing dimethylaniline monooxygenases 3 (FMO3) using HepaRG (AID 2283453); settings: mRNA level, 48 h; actives raise or lower the signal
Method in brief: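 FMO3 transcript quantified by TaqMan qRT-PCR against three housekeeping genes after 48 h chemical exposure of HepaRG cells. Eight-point half-log series, top 100 uM, 0.5% DMSO vehicle; phenobarbital 1mM induction control; up- or down-regulation fitted.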

[5] = read-out: Cytochrome P450 (CYP1A1), CYP1A1 (gene 1543); assay: LTEA_HepaRG_CYP1A1: Life Technologies and Expression Analysis (LTEA) Assay for Cytochrome P450 (CYP1A1) using HepaRG (AID 2283454); settings: mRNA level, 48 h; actives raise or lower the signal
Method in brief: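 HepaRG, 48 h post-plating switched to serum-free induction medium; 8-pt conc-response (top 100 uM, half-log, 0.5% DMSO), duplicates, 48 h. Lysis in RLT, TaqMan qRT-PCR for CYP1A1; gain or loss vs DMSO.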

[6] = read-out: CFLAR gene, CFLAR (gene 8837); assay: LTEA_HepaRG_CFLAR: Life Technologies and Expression Analysis (LTEA) Assay for CFLAR gene using HepaRG (AID 2283455); settings: mRNA level, 48 h; actives raise or lower the signal
Method in brief: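 Gain- or loss-of-signal changes in CFLAR transcript were fitted bidirectionally relative to 0.5% DMSO. Cells (HepaRG, duplicate wells) were dosed for 48 h across eight half-log concentrations topping at 100 uM; quantitation by TaqMan qRT-PCR.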

[7] = read-out: Forkhead box O1 (FOXO1), FOXO1 (gene 2308); assay: LTEA_HepaRG_FOXO1: Life Technologies and Expression Analysis (LTEA) Assay for Forkhead box O1 (FOXO1) using HepaRG (AID 2283456); settings: mRNA level, 48 h; actives raise or lower the signal
Method in brief: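 Using one lot of HepaRG hepatic cells kept in 0.5% DMSO, the team applied test chemicals in duplicate, half-log dilutions from 100 uM, for 48 h. Expression, normalised to ACTB/GAPDH/POLR2A, was compared with vehicle in either direction.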

[8] = read-out: growth arrest and DNA damage 45 (GADD45A), GADD45A (gene 1647); assay: LTEA_HepaRG_GADD45A: Life Technologies and Expression Analysis (LTEA) Assay for growth arrest and DNA damage 45 (GADD45A) using HepaRG (AID 2283458); settings: mRNA level, 48 h; actives raise or lower the signal
Method in brief: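 Transcript induction or loss, quantified by TaqMan qRT-PCR against three housekeeping genes, is the read-out. HepaRG cells received chemicals for 48 h across eight half-log concentrations from 100 uM in 0.5% DMSO; gain and loss fitted relative to DMSO.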

[9] = read-out: Forkhead box O3 (FOXO3), FOXO3 (gene 2309); assay: LTEA_HepaRG_FOXO3: Life Technologies and Expression Analysis (LTEA) Assay for Forkhead box O3 (FOXO3) using HepaRG (AID 2283459); settings: mRNA level, 48 h; actives raise or lower the signal
Method in brief: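 Gene-expression endpoint: FOXO3 transcript level by qRT-PCR in HepaRG cultures treated 48 h with chemicals up to 100 uM (half-log, 0.5% DMSO vehicle).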

[10] = read-out: ABC Transporter (ABCB1), ABCB1 (gene 5243); assay: LTEA_HepaRG_ABCB1: Life Technologies and Expression Analysis (LTEA) Assay for ABC Transporter (ABCB1) using HepaRG (AID 2283460); settings: mRNA level, 48 h; actives raise or lower the signal
Method in brief: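 Human liver HepaRG line treated 48 h with up to 100 uM compound (eight half-log points, 0.5% DMSO); ABCB1 mRNA change fitted bidirectionally against DMSO controls.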

[11] = read-out: growth arrest and DNA damage 45 (GADD45B), GADD45B (gene 4616); assay: LTEA_HepaRG_GADD45B: Life Technologies and Expression Analysis (LTEA) Assay for growth arrest and DNA damage 45 (GADD45B) using HepaRG (AID 2283461); settings: mRNA level, 48 h; actives raise or lower the signal
Method in brief: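 HepaRG, ~100,000 cells/well, 48 h plating; serum-free induction medium; cpd 100 uM top, half-log x8, 0.5% DMSO, duplicate, 48 h; lysis in RLT, RNA isolation, qRT-PCR; norm ACTB/GAPDH/POLR2A; bidirectional fit vs DMSO.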

[12] = read-out: ABC Transporter (ABCC3), ABCC3 (gene 8714); assay: LTEA_HepaRG_ABCC3: Life Technologies and Expression Analysis (LTEA) Assay for ABC Transporter (ABCC3) using HepaRG (AID 2283462); settings: mRNA level, 48 h; actives raise or lower the signal
Method in brief: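 Human HepaRG, 48 h dosing, 8-pt half-log series from 100 uM, 0.5% DMSO vehicle, duplicates. ABCC3 mRNA by TaqMan qRT-PCR, housekeeping-normalized; bidirectional curve fit vs DMSO.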

[13] = read-out: ABC Transporter (ABCB11), ABCB11 (gene 8647); assay: LTEA_HepaRG_ABCB11: Life Technologies and Expression Analysis (LTEA) Assay for ABC Transporter (ABCB11) using HepaRG (AID 2283463); settings: mRNA level, 48 h; actives raise or lower the signal
Method in brief: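 Using HepaRG cultures held in 0.5% DMSO, chemicals were tested at half-log dilutions from 100 uM for 48 h. Induction or suppression of ABCB11 mRNA, normalized to ACTB, GAPDH and POLR2A, was fitted bidirectionally against vehicle.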

[14] = read-out: ABC Transporter (ABCC2), ABCC2 (gene 1244); assay: LTEA_HepaRG_ABCC2: Life Technologies and Expression Analysis (LTEA) Assay for ABC Transporter (ABCC2) using HepaRG (AID 2283464); settings: mRNA level, 48 h; actives raise or lower the signal
Method in brief: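 HepaRG, 48 h post-plating; serum-free induction medium; cpd 8-pt, 100 uM top, half-log, 0.5% DMSO, duplicate, 48 h. Readout: ABCC2 mRNA by qRT-PCR, norm. ACTB/GAPDH/POLR2A. Bidirectional fit vs DMSO baseline.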

[15] = read-out: Broad substrate specificity ATP-binding cassette transporter ABCG2 (Homo sapiens) (UniProt Q9UNQ0); assay: LTEA_HepaRG_ABCG2: Life Technologies and Expression Analysis (LTEA) Assay for ABC Transporter (ABCG2) using HepaRG (AID 2283465); settings: mRNA level, 48 h; actives raise or lower the signal
Method in brief: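 Gene expression of ABCG2 in HepaRG liver cells is quantified by qRT-PCR following 48 h exposure across an eight-point series topping at 100 uM. Values come from bidirectional fitting relative to DMSO vehicle.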

[16] = read-out: ATP-citrate lyase (ACLY), ACLY (gene 47); assay: LTEA_HepaRG_ACLY: Life Technologies and Expression Analysis (LTEA) Assay for ATP-citrate lyase (ACLY) using HepaRG (AID 2283466); settings: mRNA level, 48 h; actives raise or lower the signal
Method in brief: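 ACLY expression changes in human HepaRG liver cells are quantified by qRT-PCR after 48 h exposure to test chemicals (maximum 100 uM, half-log steps). Values are fitted in both directions relative to 0.5% DMSO vehicle.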

[17] = read-out: Peroxisomal acyl-coenzyme A oxidase 1 (ACOX1) gene, ACOX1 (gene 51); assay: LTEA_HepaRG_ACOX1: Life Technologies and Expression Analysis (LTEA) Assay for Peroxisomal acyl-coenzyme A oxidase 1 (ACOX1) gene using HepaRG (AID 2283467); settings: mRNA level, 48 h; actives raise or lower the signal
Method in brief: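 Human HepaRG hepatic cultures, 48 h treatment with test chemicals up to 100 uM. ACOX1 expression read by qRT-PCR relative to 0.5% DMSO vehicle.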

[18] = read-out: Alkaline Phosphatase, Placental (ALPP) gene, ALPP (gene 250); assay: LTEA_HepaRG_ALPP: Life Technologies and Expression Analysis (LTEA) Assay for Alkaline Phosphatase, Placental (ALPP) gene using HepaRG (AID 2283468); settings: mRNA level, 48 h; actives raise or lower the signal
Method in brief: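 HepaRG, 48 h plating then 48 h dosing, serum-free induction medium, 0.5% DMSO. 8 conc, half-log, max 100 uM, duplicates. Endpoint: ALPP transcript by qRT-PCR, housekeeping-normalized; gain or loss fitted vs DMSO.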

[19] = read-out: Bcl-2 (BAD) gene, BAD (gene 572); assay: LTEA_HepaRG_BAD: Life Technologies and Expression Analysis (LTEA) Assay for Bcl-2 (BAD) gene using HepaRG (AID 2283469); settings: mRNA level, 48 h; actives raise or lower the signal
Method in brief: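 Activity values reflect up- or down-regulation of BAD mRNA in human HepaRG hepatic cells treated 48 h in serum-free medium, with eight-point half-log dosing capped at 100 uM and 0.5% DMSO vehicle.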

[20] = read-out: Bcl-2 (BAX) gene, BAX (gene 581); assay: LTEA_HepaRG_BAX: Life Technologies and Expression Analysis (LTEA) Assay for Bcl-2 (BAX) gene using HepaRG (AID 2283470); settings: mRNA level, 48 h; actives raise or lower the signal
Method in brief: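 Cells were thawed, plated for 48 h, moved to serum-free induction medium and dosed for 48 h (highest concentration 100 uM, half-log steps, 0.5% DMSO). Total RNA was then analysed for BAX expression by qRT-PCR.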

Sequence of Broad substrate specificity ATP-binding cassette transporter ABCG2 (Homo sapiens) (Q9UNQ0 whole entry, looked up): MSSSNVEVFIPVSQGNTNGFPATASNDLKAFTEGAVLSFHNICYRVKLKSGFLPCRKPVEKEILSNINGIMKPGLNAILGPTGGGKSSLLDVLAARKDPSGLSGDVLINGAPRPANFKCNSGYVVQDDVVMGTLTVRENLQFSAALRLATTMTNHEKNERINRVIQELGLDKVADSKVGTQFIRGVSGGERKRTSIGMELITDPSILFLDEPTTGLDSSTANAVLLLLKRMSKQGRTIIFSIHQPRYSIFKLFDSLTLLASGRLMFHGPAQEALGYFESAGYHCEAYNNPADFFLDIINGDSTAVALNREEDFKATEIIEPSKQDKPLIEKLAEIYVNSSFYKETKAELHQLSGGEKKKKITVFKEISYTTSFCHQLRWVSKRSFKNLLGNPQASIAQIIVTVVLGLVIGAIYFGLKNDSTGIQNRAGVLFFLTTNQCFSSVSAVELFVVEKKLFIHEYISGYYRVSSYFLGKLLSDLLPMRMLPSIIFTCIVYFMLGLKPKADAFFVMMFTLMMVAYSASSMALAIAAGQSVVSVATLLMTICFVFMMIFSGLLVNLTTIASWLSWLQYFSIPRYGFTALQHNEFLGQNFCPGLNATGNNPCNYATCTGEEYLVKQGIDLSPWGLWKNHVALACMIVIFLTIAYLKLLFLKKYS

Q: Which outcome [1] does the source give for `CCC(C)c1cc([N+](=O)[O-])cc([N+](=O)[O-])c1OC(=O)OC(C)C` (centres undefined) here?
A: inactive

Q: For `BrCc1cccc(Oc2ccccc2)c1`, which AC50 [1] is on record?
A: 34.5 µM (active)

Q: For `Nc1ccc(N)c2c1C(=O)c1ccccc1C2=O`, which outcome [1] is on record?
A: inactive

Q: Which AC50 [1] does the source give for `OCc1cccc(Oc2ccccc2)c1` here?
A: 50 µM (active)

Q: With `CS(=O)(=O)OCCCCOS(C)(=O)=O` as the compound, how does the outcome [2] read?
A: inactive

Q: What about the outcome [3] of the same compound?
A: inactive

Q: What about the outcome [4] of the same compound?
A: inactive

Q: What about the outcome [5] of the same compound?
A: inactive

Q: What about the outcome [6] of the same compound?
A: inactive

Q: What about the outcome [7] of the same compound?
A: inactive

Q: What about the outcome [8] of the same compound?
A: inactive

Q: And the outcome [9]?
A: inactive

Q: And the outcome [10]?
A: inactive

Q: And the outcome [11]?
A: inactive

Q: And the outcome [12]?
A: inactive

Q: What about the outcome [13] of the same compound?
A: inactive

Q: What about the outcome [14] of the same compound?
A: inactive

Q: And the outcome [15]?
A: inactive

Q: What about the outcome [16] of the same compound?
A: inactive

Q: And the outcome [17]?
A: inactive

Q: And the outcome [18]?
A: inactive

Q: What about the outcome [19] of the same compound?
A: inactive

Q: And the outcome [20]?
A: inactive

Q: With `CCOC(=O)[C@@H](C)Oc1ccc(Oc2nc3ccc(Cl)cc3o2)cc1` as the compound, how does the outcome [1] read?
A: inactive
